DT40 TDP1 no CPT = qHTS for Inhibitors of human tyrosyl-DNA phosphodiesterase 1 (TDP1): qHTS in cells in absence of CPT | 420,000 compounds, 15% hits | Potency, µM (highest dose often 46.2 µM), for the others: at the top dose activity change, negative = growth inhibition, most hits filed as inhibitors | AID 686978, 2013 | DT40 Tdp1-/- hTDP1 cells, no CPT, ATP luminescence, 48 h; also: potency is read from the fitted curve at half-maximal effect; nearly all actives have a fitted effect of over 55% in size
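Stably hTDP1-transfected Tdp1-null chicken DT40 cells were treated with library compounds minus camptothecin and grown for at least 48 hr at 37 °C, after which cellular ATP was quantified by luminescence.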
IL1B secr inh = blocks inflammasome-driven IL-1 beta release | 360,000 compounds, 4.7% hits | THP-1 LPS/ATP IL-1B secretion, AlphaLISA, 16 h; stronger effect = lower value | activity change, % at 57.5 µM; in the data active = activity change below about -50%; inconclusive = mostly about -30% to -49%
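Secreted IL-1B measured by AlphaLISA bead assay after 16 h compound exposure of THP-1 cells; compounds (final up to 57.5 uM) added 1 h before LPS (250 ng/mL) and ATP (1.25 mM) stimulation; lower signal means less secretion.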
12-LOX inh = inhibitors of human 12S-lipoxygenase ALOX12 | P18054 | purified 12hLO, xylenol orange hydroperoxide absorbance | 580,000 compounds, 1.1% hits | Potency, µM (titrated, usually from 108 µM), for inactives: at the top dose activity change, negative = inhibition, actives largely listed as inhibitors; also: potency is read from the fitted curve at half-maximal effect
Target sequence (P18054 whole entry, looked up): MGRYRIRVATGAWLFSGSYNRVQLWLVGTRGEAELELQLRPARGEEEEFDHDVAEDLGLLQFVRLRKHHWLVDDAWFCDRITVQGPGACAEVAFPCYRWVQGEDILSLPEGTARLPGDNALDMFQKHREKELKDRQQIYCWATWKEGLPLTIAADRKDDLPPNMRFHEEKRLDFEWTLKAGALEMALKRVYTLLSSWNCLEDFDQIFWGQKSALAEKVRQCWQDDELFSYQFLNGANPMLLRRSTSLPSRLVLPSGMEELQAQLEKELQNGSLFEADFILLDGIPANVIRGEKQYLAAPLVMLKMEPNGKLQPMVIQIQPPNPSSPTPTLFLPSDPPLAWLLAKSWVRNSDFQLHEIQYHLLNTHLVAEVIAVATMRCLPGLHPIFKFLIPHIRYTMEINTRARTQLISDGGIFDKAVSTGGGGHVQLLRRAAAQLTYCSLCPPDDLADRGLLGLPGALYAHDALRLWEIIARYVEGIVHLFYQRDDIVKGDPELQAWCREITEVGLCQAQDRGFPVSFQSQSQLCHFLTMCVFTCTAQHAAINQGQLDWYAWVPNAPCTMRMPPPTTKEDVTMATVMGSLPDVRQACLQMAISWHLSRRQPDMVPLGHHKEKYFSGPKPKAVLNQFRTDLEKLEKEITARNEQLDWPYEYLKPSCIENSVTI
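Purified human 12hLO (150 nM final) in 25 mM Hepes, 0.01% Triton X-100, pH 7.0 was preincubated 15 min at room temperature with compound. Then 40 uM arachidonic acid was added, 30 min. Hydroperoxide was read by Fe-XO absorbance ratio 573/405 nm.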
DT40 TDP1 CPT = DT40-hTDP1 cell growth loss with CPT; 420,000 compounds, 12% hits; Potency, µM (titrated, usually from 46.2 µM), for inactives: top-dose activity change, negative = growth inhibition, actives largely listed as inhibitors; chicken DT40 Tdp1-/-;hTDP1 cells + 20 nM CPT, ATP luminescence, 48 h; also: potency is read from the fitted curve at half-maximal effect; nearly all actives have a fitted effect of over 55% in size
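Cell growth measured by CellTiter-Glo luminescence after a minimum 48 h, 37 C compound exposure with 20 nM CPT in Tdp1-knockout DT40 cells stably expressing hTDP1, seeded 400/well; qHTS titration format.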
HT1080 IDH1KD tx = toxicity to HT-1080 IDH1 knockdown cells (counter line); 360,000 compounds, 2% hits; AID 686971; HT-1080 IDH1 knockdown viability, ATP luminescence, 48 h; Potency, µM (series often up to 46.1 µM), for the others: at the highest dose activity, negative = toxicity, hits mostly cytotoxic;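 also: potency is read from the fitted curve at half-maximal effect; 0% = DMSO wells and -100% = cell-free medium wells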
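After a 2 h attachment period, IDH1KD HT-1080 cells took pin-transferred compound for 48 h at 37 °C; ATP-based luminescence after 10 min room-temperature reagent incubation reported viability.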
HT1080-NT tox = kills 2HG-producing HT-1080-NT fibrosarcoma cells. HT-1080-NT fibrosarcoma viability, CellTiter-Glo ATP luminescence, 48 h. Potency, µM (series often up to 46.1 µM), for inactives: top-dose activity, negative = less viability, actives largely listed as cytotoxic. 360,000 compounds, 1.6% hits. AID 686970;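 also: NT is the 2HG producing partner of a matched IDH1 knockdown line; potency is read from the fitted curve at half-maximal effect; 0% = DMSO-treated cells and -100% = media-only wells without cells; nearly all actives have a fitted effect of over 55% in size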
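Read-out is CellTiter-Glo luminescence after 10 minutes at room temperature, following 48 hours' compound treatment of HT-1080-NT cells (750 cells/well, RPMI, 5% FBS, 37 degrees C).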
Active calls of the source: *; i = inactive; ? = inconclusive; nt = no result shown; [ ] = remark or other dose. The sample as a whole holds a higher share of hits than the screen did. Unless noted, calls follow the shape of the dose curve; as a rule, active = well fitted curve in the direction sought with a large enough effect; inconclusive = small, poorly fitted or top-dose-only effect, or another doubt; inactive = no such curve, though single readings can be large; an effect the other way counts as inactive or inconclusive. Unless noted, % is scaled to controls: 0 for no effect and ±100 for the full control effect.

SMILES	DT40 TDP1 no CPT	IL1B secr inh	12-LOX inh	DT40 TDP1 CPT	HT1080 IDH1KD tx	HT1080-NT tox
CC(=O)Nc1ccc(Cl)cc1C(=O)c1ccc[nH]1	-5%	11	3%	16%	-18%	-12%
Cc1cccc(CC(=O)NC(Cc2ccccc2)C(=O)NCc2cc(=O)n(C)c(=O)n2C)c1 (stereo unspecified)	nt	nt	24%	nt	nt	nt
COc1ccccc1NC(=S)N(CCCN1CCOCC1)Cc1cn(C)c2ccccc12	16µM*	-8	19%	15µM*	2%	1%
COc1ccccc1-c1nc(N2CCOCC2)c2ccccc2n1	-27%	nt	-26%	-2%	nt	nt
CC1=C(C(=O)N2CCOCC2)CC(CC(=O)NCCCCc2ccccc2)C(=O)N1Cc1ccc(F)cc1 (stereo unspecified)	?	25	-3%	-18%	5%	5%
O=C(c1sccc1-c1ccccc1)N1CCN(S(=O)(=O)c2ccccc2F)CC1	?	5	22%	15µM*	-1%	0%
CC[C@@]1(C(=O)OC)N[C@H](CN(C)C(=O)c2ccc(F)cc2)[C@@H]2C(=O)N(C)C(=O)[C@@H]21	-4%	16	8.9µM*	4%	9%	13%
Cc1ccc(NC(=O)CSc2c3c(nc4ccccc24)CCCC3)cc1F	15µM*	nt	-29%	?	nt	nt
COc1cccc(/C=N/NC(=O)c2ccc3nc[nH]c3c2)c1O	-30%	115	-5%	?	?	?
Cc1ccc(S(=O)(=O)N(C)c2ccc3c(c2)C(=O)c2ccccc2-3)cc1	?	33	4%	16µM*	1%	0%
COCCC(=O)Nc1ccc2c(c1)CN(C(=O)c1ccc(CSC)o1)CC2	2.9µM*	11	-8%	-28%	1%	-3%
CC(Oc1ccc(F)cc1)C(=O)Nc1cc(S(=O)(=O)N2CCCCC2)ccc1N1CCOCC1 (stereo unspecified)	16µM*	3	?	-8%	-1%	0%
O=C(CCC[C@@H]1[C@H]2CCCN3CCC[C@@H](CN1C(=O)c1ccccc1)[C@@H]23)Nc1ccc(F)cc1F	nt	nt	57%	nt	nt	nt
C/C(=N\Nc1cc(N2CCOCC2)ncn1)c1cccc([N+](=O)[O-])c1	16µM*	-21	0%	?	13%	5%
Cc1ccc(S(=O)(=O)N2CCc3cc(C(=O)Nc4ccc(C(F)(F)F)cc4)ccc32)cc1	?	nt	9%	?	nt	nt
Cc1cnc(NC(=O)C2CCN(c3ccc(C#N)cn3)CC2)s1	nt	nt	4%	nt	nt	nt
C=Cc1ccc(Cn2c(=O)n(-c3ccccc3C)c(=O)c3c4c(sc32)CN(C(C)=O)CC4)cc1	?	nt	0%	?	nt	nt
O=C(C1CCN(S(=O)(=O)c2cccc3nsnc23)CC1)N1CCc2ccccc2C1	?	-63*	0%	?	-4%	-4%
CC[C@@]1(C(=O)OC)N[C@H](CN(C)C(=O)c2ccccc2)[C@@H]2C(=O)N(C)C(=O)[C@@H]21	20%	13	-6%	11%	11%	8%
CCCCc1c(-c2cccc(Br)c2)ncn1CCc1ccccc1OC	5.8µM*	-72*	?	5.8µM*	?	15µM*
COc1ccccc1/C=C1\SC(=S)N(CCC(=O)NC2=NCCS2)C1=O	1%	0	-16%	1%	17%	4%
O=C(O)C1OC(Oc2cc3oc(-c4ccccc4)cc(=O)c3c(O)c2O)C(O)C(O)C1O (stereo unspecified)	?	1	-1%	23µM*	9%	3%
CCc1nc2c(OCc3ccc(C#N)cc3)cccn2c1N(C)C(=O)C(C)C	?	-17	-4%	?	7%	16%
Cc1cc(C(=O)COC(=O)c2ccccc2NCCO)c(C)n1CC1CCCO1 (stereo unspecified)	15µM*	24	-13%	?	0%	-2%
COc1cc2cnc(-c3ccccc3)cc2cc1OC	?	-20	-24%	18µM*	-10%	-13%
SMILES	DT40 TDP1 no CPT	IL1B secr inh	12-LOX inh	DT40 TDP1 CPT	HT1080 IDH1KD tx	HT1080-NT tox
COc1cccc(/C=N/Nc2nn3cnnc3c3ccccc23)c1O	1.2µM*	54	i	2.6µM*	?	-11%
COc1ccc(C(CCN2CCOCC2)c2c(OC)cc(OC)c3c(-c4ccccc4)cc(=O)oc23)cc1 (stereo unspecified)	8.2µM*	?	-19%	6.5µM*	?	-20%
O=C(NCc1ccccc1)c1onc(CSc2ccccc2)c1C(=O)NCC1CC1	21µM*	-52*	?	13µM*	-1%	-16%
CC[N+](CC)(CC)CCCOC(=O)C1(c2ccccc2)CCCC1	nt	nt	20µM*	nt	nt	nt
CN(C)C(=O)C1CN(C(=O)c2ccccc2OC(F)(F)F)CC12CCOCC2 (stereo unspecified)	nt	nt	42%	nt	nt	nt
c1ccc(Cn2nnnc2CN2CCOCC2)cc1	1%	1	0%	3%	-1%	1%
Cc1nn(-c2ccccc2)c2c1C(O)n1c(nc3ccccc31)S2 (stereo unspecified)	16µM*	-86*	-24%	15µM*	0%	5%
CC1(C)CC(=O)c2sc(NC(=O)C(C)(C)C)nc2C1	?	-8	2%	?	12%	?
Cc1noc(C)c1CC(=O)NC(c1ccccc1F)c1nccn1C (stereo unspecified)	nt	nt	40%	nt	nt	nt
CCN1C(=O)C(O)(CC(=O)c2cccc(-n3cccc3)c2)c2ccccc21 (stereo unspecified)	16µM*	?	-28%	?	-5%	0%
Cc1ccc(C)c(C(=O)NC2C3CC4CC(C3)CC2C4)c1 (stereo unspecified)	nt	nt	-9%	nt	nt	nt
CCOC(=O)c1ccc(NC(=O)CCc2nc(-c3ccccc3)no2)cc1	29µM*	-9	0%	18µM*	-28%	-1%
CCCCC(=O)N(C)c1c(CC)nc2c(OCc3ccc(C(F)(F)F)cc3)cccn12	?	?	-2%	?	?	?
Cc1ccc(NC(=O)c2nnc(SCC(=O)NCCC(C)C)s2)cc1	nt	nt	-48%	nt	nt	nt
CCOc1cc(CNCc2ccncc2)cc(Br)c1OCc1ccccc1F	?	-13	?	?	?	?
Cc1ccc(S(=O)(=O)c2nc(-c3ccco3)oc2N(C)C)cc1	nt	nt	43%	nt	nt	nt
CCOC(=O)C1CCN(CC(=O)Nc2ccc(OC)c(Cl)c2)CC1	-3%	0	-16%	-2%	15%	-1%
COc1cccc(/C=C/c2nc3cc(C)c(C)cc3s2)c1OC	nt	nt	-5%	nt	nt	nt
CC1C/C(=C/c2ccccn2)C(=O)/C(=C/c2ccccn2)C1 (stereo unspecified)	0.52µM*	-54*	nt	0.52µM*	0.58µM*	0.65µM*
